Data on 32 molecules can be found in PubChem BioAssay (Tox21).

Values joined by “and” are separate entries in the source; they are usually repeats but may differ in a detail not shown here. Identical values can stand only once. Values without a mark were called inactive. Inconclusive results are not listed. Active and inactive are the calls of the source. Unless noted, calls follow the shape of the dose curve; as a rule, active = well fitted curve in the direction sought with a large enough effect in the repeat runs; inconclusive = weak or mixed curves; inactive = no such curve, though single readings can be large; an effect the other way counts as inactive or inconclusive.

Experiment [1] can be described thus: qHTS assay to identify small molecule antagonists of the glucocorticoid receptor (GR) signaling pathway - cell viability counter screen (AID 720693). Also: nearly all actives have a fitted effect of over 55% in size. Also: potency is read from the fitted curve at half-maximal effect.
Experiment [2] can be described thus: qHTS assay for identifying genotoxic compounds that show differential cytotoxicity against isogenic chicken DT40 cell lines with known DNA damage response pathways - wild type cell line (AID 743012). Also: nearly all actives have a fitted effect of over 60% in size. Also: potency is read from the fitted curve at half-maximal effect. In outline: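 Viability of DNA repair-proficient chicken DT40 cells was assessed by CellTiter-Glo luminescence following 40 h compound exposure at 37 C/5% CO2.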
In general terms: qHTS replaces the single test concentration by a dilution series.

The nature of experiment [3]: qHTS assay for identifying genotoxic compounds that show differential cytotoxicity against isogenic chicken DT40 cell lines with known DNA damage response pathways - Rev3 mutant cell line (AID 743014). Also: nearly all actives have a fitted effect of over 55% in size. Also: potency is read from the fitted curve at half-maximal effect.
A short description of experiment [4]: qHTS assay to identify small molecule antagonists of the androgen receptor (AR) signaling pathway - cell viability counter screen (AID 743033; also: nearly all actives have a fitted effect of over 45% in size; also: potency is read from the fitted curve at half-maximal effect).
Experiment [5] in a line: qHTS assay to identify small molecule antagonists of the androgen receptor (AR) signaling pathway using the MDA cell line - cell viability counter screen (AID 743041; also: nearly all actives have a fitted effect of over 45% in size; also: potency is read from the fitted curve at half-maximal effect). The method, boiled down: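 In this qHTS counter assay, fluorescence intensity after CellTiter-Fluor addition indicated viability of MDA-kb2 AR-luc cells given compounds and R1881 for 16 h at 37C.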
The target of experiment [6] is Androgen receptor (Homo sapiens) (UniProt P10275). Description: qHTS assay to identify small molecule agonists of the androgen receptor (AR) signaling pathway using the MDA cell line (AID 743040; also: nearly all actives have a fitted effect of over 20% in size). The method, boiled down: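 Cell-based luciferase reporter: MDA-kb2, MMTV promoter (AR + GR response elements). 16 h compound exposure at 37C; ONE-Glo, 30 min RT, luminescence.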
Sequence of Androgen receptor (Homo sapiens) (P10275 whole entry, looked up): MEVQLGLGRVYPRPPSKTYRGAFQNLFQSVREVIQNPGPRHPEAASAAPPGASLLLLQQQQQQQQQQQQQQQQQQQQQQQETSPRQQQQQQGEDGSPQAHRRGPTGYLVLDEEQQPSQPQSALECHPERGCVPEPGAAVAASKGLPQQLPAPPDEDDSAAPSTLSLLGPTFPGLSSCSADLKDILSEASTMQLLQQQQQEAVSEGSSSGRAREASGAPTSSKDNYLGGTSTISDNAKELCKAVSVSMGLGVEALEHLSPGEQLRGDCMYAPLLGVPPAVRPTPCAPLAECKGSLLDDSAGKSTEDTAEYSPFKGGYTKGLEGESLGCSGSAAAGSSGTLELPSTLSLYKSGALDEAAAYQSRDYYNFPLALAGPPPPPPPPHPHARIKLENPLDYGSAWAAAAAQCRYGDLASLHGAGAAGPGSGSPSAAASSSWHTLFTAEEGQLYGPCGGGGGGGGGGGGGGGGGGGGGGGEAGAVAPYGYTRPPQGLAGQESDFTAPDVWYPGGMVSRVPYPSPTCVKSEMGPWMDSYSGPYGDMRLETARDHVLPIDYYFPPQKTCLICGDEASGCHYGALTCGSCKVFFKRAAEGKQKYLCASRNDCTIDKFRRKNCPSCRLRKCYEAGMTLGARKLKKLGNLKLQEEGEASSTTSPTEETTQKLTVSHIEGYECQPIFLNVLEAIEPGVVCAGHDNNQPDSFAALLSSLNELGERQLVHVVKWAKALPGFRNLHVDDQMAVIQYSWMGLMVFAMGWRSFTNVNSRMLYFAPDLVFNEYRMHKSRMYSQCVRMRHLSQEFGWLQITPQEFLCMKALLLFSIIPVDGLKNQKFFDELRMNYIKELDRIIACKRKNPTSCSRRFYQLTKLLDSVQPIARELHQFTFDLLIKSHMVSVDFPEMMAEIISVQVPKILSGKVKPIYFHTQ

For experiment [7] the target is unchanged. The experiment is described as follows: qHTS assay to identify small molecule antagonists of the androgen receptor (AR) signaling pathway using the MDA cell line (AID 743042; also: nearly all actives have a fitted effect of over 55% in size). In outline: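 MDA-kb2 cells (human breast carcinoma, stably carrying an MMTV-luciferase reporter responsive to AR and GR) were plated at 3,000 cells/well and preincubated 5 hr at 37C, then given compound plus R1881 agonist for 16 h. ONE-Glo luminescence was read.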

A short description of experiment [8]: qHTS assay for identifying genotoxic compounds that show differential cytotoxicity against isogenic chicken DT40 cell lines with known DNA damage response pathways - Rad54/Ku70 mutant cell line (AID 743015). Also: nearly all actives have a fitted effect of over 60% in size. Also: potency is read from the fitted curve at half-maximal effect.
Experiment [9] concerns the target Androgen receptor (Homo sapiens) (UniProt P10275). Description: qHTS assay to identify small molecule antagonists of the androgen receptor (AR) signaling pathway (AID 743035; active = well fitted inhibition curve with a large enough effect in the signal ratio in the repeat runs, not every such curve was filed as active; the % refers to the signal ratio; also: potency is read from the fitted curve at half-maximal effect). The method, boiled down:
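Reporter HEK293 cells were exposed to compounds and R1881 overnight (16 h, 37C); beta-lactamase activity was then quantified by FRET fluorescence.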

The target is the same in experiment [10]. The experiment is described as follows: qHTS assay to identify small molecule agonists of the androgen receptor (AR) signaling pathway (AID 743036; active = well fitted activation curve with a large enough effect in the signal ratio in the repeat runs, with a control signal flat, not every such curve was filed as active; the % refers to the signal ratio). In outline: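 Fluorescence from a beta-lactamase FRET substrate served as read-out in AR-UAS-bla GripTite HEK293 cells. Cells were treated with DMSO-dissolved compounds for 16 h at 37C, then with LiveBLAzer B/G substrate for 2 h at room temperature.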
% is scaled to controls: 0 for no effect and ±100 for the full control effect.

Turning to `CC(C)(c1cc(Br)c(OCC(Br)CBr)c(Br)c1)c1cc(Br)c(OCC(Br)CBr)c(Br)c1` (configuration not stated), the Potency entry in experiment [1], in [2], in experiment [3], in [4] and in experiment [5] was “inactive” throughout.

Turning to `C=C(CC)C(=O)c1ccc(OCC(=O)O)c(Cl)c1Cl`, the Potency result in experiment [1] and in [4] was “inactive” in each case. Moreover, the Potency was 18.8 µM (active) and 43 µM (active) in experiment [2]; 26.6 µM (active) and 48.2 µM (active) in experiment [3]; 54.1 µM (active) in experiment [5].

As for `CCC(C)[O-].CCC(C)[O-].CCOC(=O)/C=C(/C)[O-].[Al+3]`, the Potency entry in experiment [1], in experiment [2], in [3], in [4] and in experiment [5] was “inactive” each time.

For the molecule `C#C[C@]1(OC(C)=O)CC[C@H]2[C@@H]3CCC4=C[C@@H](OC(C)=O)CC[C@@H]4[C@H]3CC[C@@]21C`, the Potency entry in experiment [1] and in [4] was “inactive” throughout. Also, the Potency was 3.76 µM (active) and 6.68 µM (active) in [2]; 10.6 µM (active) and 16.8 µM (active) in experiment [3].

With `O=[N+]([O-])c1ccc(F)c(Cl)c1`, the Potency entry in experiment [1], in experiment [2], in experiment [3], in experiment [4] and in experiment [5] was “inactive” each time.

As to `Cc1ccc(C(C)C)cc2c(C)ccc1-2`, the Potency entry in experiment [1], in [2], in experiment [3], in experiment [4] and in experiment [5] was “inactive” each time.

As to `O=C(c1ccc(O)c(O)c1)c1ccc(O)cc1O`, the Potency entry in [1], in experiment [4] and in [5] was “inactive” each time. Moreover, the Potency is 43.2 µM (active) in experiment [2] and 21.6 µM (active) in experiment [3].

Turning to `c1ccc(C(O[C@@H]2CCCN(CCc3ccc4c(c3)OCO4)C2)c2ccccc2)cc1`, the Potency entry in [1], in [4] and in experiment [5] was “inactive” each time. In addition, the Potency was 38.6 µM (active) in [2] and 30.6 µM (active) in [3].

Take `CC(C(=O)O)c1ccc2c(c1)[nH]c1ccc(Cl)cc12` (configuration not stated): the Potency result in experiment [1], in experiment [2], in experiment [3] and in experiment [4] was “inactive” each time.

`CCO[Si](OCC)(OCC)OCC`: the Potency result in experiment [1], in experiment [2], in experiment [3], in experiment [4] and in experiment [5] was “inactive” in each case.

Turning to `Cc1cc(=O)oc2cc(O)cc(O)c12`, the Potency result in [1], in [2], in experiment [3], in [4] and in [7] was “inactive” in each case. The outcome in experiment [6] was inactive.

Regarding `CCCCCCCCCCCCCCCC[N+](C)(C)CC`, the Potency in experiment [1] is 13.4 µM (active) and 17.4 µM (active); in experiment [2], 376 nM (active) and 866 nM (active); in experiment [3] it was 422 nM (active) and 866 nM (active); in [4], 9.52 µM (active) and 21.9 µM (active); in experiment [5], 18.8 µM (active) and 43.4 µM (active).

For `CCOc1ccc2ccccc2c1C(=O)N[C@@H]1C(=O)N2[C@@H]1SC(C)(C)[C@@H]2C(=O)O`, the Potency entry in [1], in [2], in experiment [3], in experiment [8], in experiment [9] and in [5] was “inactive” each time. Besides, the Potency result in experiment [7] was “inactive”. For the same molecule, in experiment [6], the outcome was inactive.

With `CC1=Nc2ccccc2C1(C)C`, the Potency entry in experiment [1], in [2], in experiment [3], in experiment [4] and in experiment [5] was “inactive” each time.

As for `O=C1NC(=O)[C@@H]2CC=CC[C@H]12`, the Potency result in experiment [1], in experiment [4] and in [5] was “inactive” in each case. Besides, the Potency in experiment [2] was 61.1 µM (active); in experiment [3], 48.6 µM (active).

With `OC12N=C(c3ccccc3)SC1Cc1cc(Cl)ccc12` (configuration not stated), the Potency entry in experiment [1] and in [5] was “inactive” each time. In addition, the results for the Potency in experiment [2], in experiment [3] and in [8] were 68.6 µM (active), 68.6 µM (active) and 43.3 µM (active), respectively.

For `O=C1C(c2[nH]c3ccc(S(=O)(=O)O)cc3c2O)=Nc2ccc(S(=O)(=O)O)cc21`, the Potency entry in experiment [1], in experiment [2], in experiment [3], in experiment [4] and in experiment [5] was “inactive” each time.

Consider `FC(F)(F)c1cccc(Cl)c1`, for which the Potency entry in [1], in experiment [2], in [3], in experiment [4], in experiment [9] and in experiment [5] was “inactive” each time. The call in experiment [6] was inactive.

On to `CCCCOC(=O)CC`, for which the Potency entry in experiment [1], in experiment [2], in [3] and in experiment [4] was “inactive” in each case.

Turning to `COc1c(C)c2c(c(O)c1C/C=C(\C)CCC(=O)OCCN1CCOCC1)C(=O)OC2`, the Potency result in experiment [1], in [5] and in experiment [7] was “inactive” in each case. For the same molecule, the Potency in experiment [2] was 0.531 µM (active); in experiment [3] it was 0.422 µM (active); in experiment [8] it was 0.422 µM (active); in experiment [9] it was 674 nM (active). The call in experiment [6] was inactive.

On to `CCCCCCCC/C=C\CCCCCCCCN`, for which the Potency result in experiment [1], in experiment [2], in [3] and in experiment [4] was “inactive” throughout.

Take `O=C(O)c1cc(-c2ccc(F)cc2F)ccc1O`: the Potency result in [1], in [2], in [3], in experiment [4] and in experiment [5] was “inactive” throughout.

In the case of `O=S(=O)(O)c1ccc(N=Nc2c(O)ccc3ccccc23)cc1`, in experiment [1], the Potency result is “inactive”. Further, the Potency in [2] was 61.1 µM (active); in experiment [3] it was 30.6 µM (active); in [8], 54.5 µM (active); in experiment [5] it was 27.3 µM (active).

Turning to `CN(C)Cc1cc(C(C)(C)C)c(O)c(C(C)(C)C)c1`, the Potency result in [1] and in [5] was “inactive” throughout. Moreover, the Potency in experiment [2], in [3] and in experiment [8] was 17.2 µM (active) in each case.

In the case of `CCCCCCC1CCCC(=O)O1` (configuration not stated), the Potency result in [1], in [2], in [3] and in experiment [4] was “inactive” in each case.

For the molecule `CCN1C(=O)c2ccccc2C1Nc1ccc(OCCN2CCCCC2)cc1` (configuration not stated), the Potency entry in [1], in experiment [3], in experiment [4], in experiment [9], in [10] and in [5] was “inactive” in each case. Also, in experiment [7], the Potency entry was “inactive”. For the same molecule, the Potency in experiment [2] is 26.6 µM (active). Besides, the outcome in [6] was inactive.

On to `O=c1[nH]c(=O)n([C@H]2C[C@H](O)[C@@H](CO)O2)cc1F`, for which the Potency entry in experiment [1], in experiment [4] and in experiment [5] was “inactive” each time. The values for the Potency in [2] and in experiment [3] were 0.0053 µM (active) and 0.0038 µM (active), respectively.

On to `CC(=O)Oc1cc2c(s1)CCN(C(C(=O)C1CC1)c1ccccc1F)C2` (configuration not stated), for which the Potency result in [1], in experiment [2], in experiment [3], in experiment [4] and in [5] was “inactive” in each case.

As to `CC(C)Cn1cnc2c(N)nc3ccccc3c21`, the Potency entry in [1], in [2], in experiment [4], in experiment [10] and in experiment [7] was “inactive” in each case. In addition, in [6], the call was inactive.

Regarding `CC(C)(C)CC(C)(C)c1ccc(Nc2ccc(C(C)(C)CC(C)(C)C)cc2)cc1`, the viability change, negative = cytotoxic is -8.5% [at 7.04 µM] in experiment [1] and -4.37% [at 8.47 µM] in [5]. In [3], the activity, negative = cytotoxicity was 3.12% [at 8.53 µM]. Also, the activity change, negative = cytotoxicity in experiment [8] was 9.12% [at 8.55 µM]; in [4], 1.05% [at 7.04 µM].

Take `CCC(COC(=O)CCS)(COC(=O)CCS)COC(=O)CCS`: the Potency entry in [1], in [2], in experiment [4] and in [5] was “inactive” each time.

`C=Cc1cccc(C)c1`: the Potency entry in experiment [1], in experiment [3], in experiment [8] and in experiment [4] was “inactive” throughout.
